In the supplement of paper PMC11006884:
The full data set covers some 6,500 targets. This sample favours those with a hit. About 2% of all pairs of compound and target were hits. Values without a mark were called inactive.

Compound: COC(=O)C#Cc1ccccc1 [methyl 3-phenylpropiolate]
Assay: log2 ratio of iodoacetamide-alkyne labeling of the cysteine site, DMSO over compound (competition); higher = stronger covalent engagement of the cysteine by the compound, active = 1 or more
Settings: 500 µM; treatment time 1 h; system: HEK293T cell lysate
Procedure, shortened: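 HEK293T lysate (2 mg/mL) was incubated with electrophile (500 µM) or vehicle for 1 h at ambient temperature and then with iodoacetamide alkyne for 1 h. Labelled proteins were clicked to sCIP-TMT reagents, pooled, digested, enriched on streptavidin and measured by Orbitrap Eclipse LC-MS/MS with FAIMS, with FragPipe quantification. The per-cysteine log2 competition ratio is mean control-channel reporter intensity over mean compound-channel reporter intensity. Across three replicates with duplicate channels, cysteines quantified in only one replicate were excluded.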

Sequence of UniProt Q5JRA6 (Q5JRA6 whole entry, looked up): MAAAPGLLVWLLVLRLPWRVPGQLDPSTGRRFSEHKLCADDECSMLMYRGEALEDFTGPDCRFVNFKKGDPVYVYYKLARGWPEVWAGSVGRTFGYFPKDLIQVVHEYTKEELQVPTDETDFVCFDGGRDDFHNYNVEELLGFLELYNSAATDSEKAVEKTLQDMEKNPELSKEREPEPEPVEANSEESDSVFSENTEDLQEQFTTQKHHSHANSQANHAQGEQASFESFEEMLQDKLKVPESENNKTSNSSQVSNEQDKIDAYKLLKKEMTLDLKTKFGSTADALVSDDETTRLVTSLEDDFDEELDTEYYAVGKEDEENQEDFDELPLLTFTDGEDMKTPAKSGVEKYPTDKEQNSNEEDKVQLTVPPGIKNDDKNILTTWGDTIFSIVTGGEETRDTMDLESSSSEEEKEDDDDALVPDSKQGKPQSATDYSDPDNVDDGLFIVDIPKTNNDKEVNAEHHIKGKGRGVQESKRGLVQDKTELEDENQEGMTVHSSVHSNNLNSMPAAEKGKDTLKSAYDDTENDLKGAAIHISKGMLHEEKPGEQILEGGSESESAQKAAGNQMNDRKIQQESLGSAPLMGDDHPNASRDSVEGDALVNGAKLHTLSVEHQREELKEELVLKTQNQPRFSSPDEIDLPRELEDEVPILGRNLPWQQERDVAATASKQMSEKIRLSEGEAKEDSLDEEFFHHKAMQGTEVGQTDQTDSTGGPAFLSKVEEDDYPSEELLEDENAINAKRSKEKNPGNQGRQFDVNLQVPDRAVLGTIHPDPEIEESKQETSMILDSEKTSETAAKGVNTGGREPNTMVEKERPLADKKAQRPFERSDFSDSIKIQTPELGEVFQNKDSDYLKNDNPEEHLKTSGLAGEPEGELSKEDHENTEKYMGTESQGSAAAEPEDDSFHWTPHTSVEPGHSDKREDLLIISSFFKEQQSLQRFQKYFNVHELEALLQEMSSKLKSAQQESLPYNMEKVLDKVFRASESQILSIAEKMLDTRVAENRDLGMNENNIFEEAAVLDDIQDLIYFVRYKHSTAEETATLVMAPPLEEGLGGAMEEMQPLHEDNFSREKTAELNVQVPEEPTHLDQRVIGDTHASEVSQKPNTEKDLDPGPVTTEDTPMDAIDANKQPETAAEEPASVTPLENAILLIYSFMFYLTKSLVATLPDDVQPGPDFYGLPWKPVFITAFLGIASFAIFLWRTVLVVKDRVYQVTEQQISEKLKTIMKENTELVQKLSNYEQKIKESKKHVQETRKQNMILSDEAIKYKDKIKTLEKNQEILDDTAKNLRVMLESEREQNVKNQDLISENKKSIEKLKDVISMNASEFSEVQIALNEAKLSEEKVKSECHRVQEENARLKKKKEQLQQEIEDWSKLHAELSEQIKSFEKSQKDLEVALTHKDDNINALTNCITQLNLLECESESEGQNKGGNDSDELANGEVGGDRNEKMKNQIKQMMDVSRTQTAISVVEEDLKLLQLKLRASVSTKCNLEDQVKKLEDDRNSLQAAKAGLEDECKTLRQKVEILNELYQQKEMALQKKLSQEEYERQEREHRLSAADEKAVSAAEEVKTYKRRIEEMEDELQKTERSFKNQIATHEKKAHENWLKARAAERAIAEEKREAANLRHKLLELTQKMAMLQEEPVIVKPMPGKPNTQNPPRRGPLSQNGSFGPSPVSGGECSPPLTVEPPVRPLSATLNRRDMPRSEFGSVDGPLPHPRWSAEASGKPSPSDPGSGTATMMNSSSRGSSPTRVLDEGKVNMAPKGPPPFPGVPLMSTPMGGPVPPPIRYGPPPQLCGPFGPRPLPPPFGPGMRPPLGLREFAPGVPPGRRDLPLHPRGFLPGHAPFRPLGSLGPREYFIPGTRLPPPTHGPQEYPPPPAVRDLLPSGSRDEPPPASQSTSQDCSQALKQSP
Sequence of UniProt P78347 (P78347 whole entry, looked up): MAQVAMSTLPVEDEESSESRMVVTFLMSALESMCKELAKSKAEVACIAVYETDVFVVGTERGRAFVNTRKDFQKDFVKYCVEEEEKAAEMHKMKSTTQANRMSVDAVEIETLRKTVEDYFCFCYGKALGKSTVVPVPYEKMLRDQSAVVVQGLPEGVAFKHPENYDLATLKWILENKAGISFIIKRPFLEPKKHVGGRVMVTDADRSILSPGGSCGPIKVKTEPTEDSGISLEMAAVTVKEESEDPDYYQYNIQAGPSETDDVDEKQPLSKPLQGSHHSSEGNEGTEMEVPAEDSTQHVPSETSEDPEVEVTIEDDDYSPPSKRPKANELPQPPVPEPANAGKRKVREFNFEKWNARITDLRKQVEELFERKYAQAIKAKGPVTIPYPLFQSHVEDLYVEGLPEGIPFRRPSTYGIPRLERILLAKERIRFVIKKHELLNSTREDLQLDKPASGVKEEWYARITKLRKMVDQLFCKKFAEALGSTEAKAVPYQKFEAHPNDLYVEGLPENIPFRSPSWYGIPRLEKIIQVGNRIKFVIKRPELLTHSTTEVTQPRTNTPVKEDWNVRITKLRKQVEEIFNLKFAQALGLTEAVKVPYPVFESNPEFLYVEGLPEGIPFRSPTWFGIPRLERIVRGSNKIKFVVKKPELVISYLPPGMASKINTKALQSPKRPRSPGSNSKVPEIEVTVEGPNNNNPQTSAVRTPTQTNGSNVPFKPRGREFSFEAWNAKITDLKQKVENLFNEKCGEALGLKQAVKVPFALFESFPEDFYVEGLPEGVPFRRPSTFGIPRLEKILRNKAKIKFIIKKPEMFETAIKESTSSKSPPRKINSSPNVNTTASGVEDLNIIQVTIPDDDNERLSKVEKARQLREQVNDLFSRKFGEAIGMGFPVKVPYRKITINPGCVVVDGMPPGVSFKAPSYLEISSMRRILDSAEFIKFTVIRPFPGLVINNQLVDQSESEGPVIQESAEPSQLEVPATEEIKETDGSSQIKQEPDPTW
Sequence of UniProt Q08J23 (Q08J23 whole entry, looked up): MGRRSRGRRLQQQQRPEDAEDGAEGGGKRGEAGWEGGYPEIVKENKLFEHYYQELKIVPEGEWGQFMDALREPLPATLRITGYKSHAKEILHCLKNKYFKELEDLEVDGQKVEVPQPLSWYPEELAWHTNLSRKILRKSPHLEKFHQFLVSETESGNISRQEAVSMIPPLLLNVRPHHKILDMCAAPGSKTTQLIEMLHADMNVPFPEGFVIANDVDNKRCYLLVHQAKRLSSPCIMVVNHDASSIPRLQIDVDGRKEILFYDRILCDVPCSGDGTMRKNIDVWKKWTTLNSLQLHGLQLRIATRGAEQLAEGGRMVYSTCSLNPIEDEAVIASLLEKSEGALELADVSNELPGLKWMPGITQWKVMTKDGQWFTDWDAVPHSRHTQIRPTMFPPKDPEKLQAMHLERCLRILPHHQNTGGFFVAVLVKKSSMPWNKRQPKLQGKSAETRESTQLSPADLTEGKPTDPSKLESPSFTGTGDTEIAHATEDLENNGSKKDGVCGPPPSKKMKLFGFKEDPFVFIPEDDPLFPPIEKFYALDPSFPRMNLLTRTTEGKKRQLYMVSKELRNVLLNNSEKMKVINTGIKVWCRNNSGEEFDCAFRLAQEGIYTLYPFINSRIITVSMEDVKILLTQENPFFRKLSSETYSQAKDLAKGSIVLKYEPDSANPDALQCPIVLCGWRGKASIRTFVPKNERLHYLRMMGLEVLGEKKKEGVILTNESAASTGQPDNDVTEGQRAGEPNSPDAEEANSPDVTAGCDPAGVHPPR
Sequence of UniProt Q2NL82 (Q2NL82 whole entry, looked up): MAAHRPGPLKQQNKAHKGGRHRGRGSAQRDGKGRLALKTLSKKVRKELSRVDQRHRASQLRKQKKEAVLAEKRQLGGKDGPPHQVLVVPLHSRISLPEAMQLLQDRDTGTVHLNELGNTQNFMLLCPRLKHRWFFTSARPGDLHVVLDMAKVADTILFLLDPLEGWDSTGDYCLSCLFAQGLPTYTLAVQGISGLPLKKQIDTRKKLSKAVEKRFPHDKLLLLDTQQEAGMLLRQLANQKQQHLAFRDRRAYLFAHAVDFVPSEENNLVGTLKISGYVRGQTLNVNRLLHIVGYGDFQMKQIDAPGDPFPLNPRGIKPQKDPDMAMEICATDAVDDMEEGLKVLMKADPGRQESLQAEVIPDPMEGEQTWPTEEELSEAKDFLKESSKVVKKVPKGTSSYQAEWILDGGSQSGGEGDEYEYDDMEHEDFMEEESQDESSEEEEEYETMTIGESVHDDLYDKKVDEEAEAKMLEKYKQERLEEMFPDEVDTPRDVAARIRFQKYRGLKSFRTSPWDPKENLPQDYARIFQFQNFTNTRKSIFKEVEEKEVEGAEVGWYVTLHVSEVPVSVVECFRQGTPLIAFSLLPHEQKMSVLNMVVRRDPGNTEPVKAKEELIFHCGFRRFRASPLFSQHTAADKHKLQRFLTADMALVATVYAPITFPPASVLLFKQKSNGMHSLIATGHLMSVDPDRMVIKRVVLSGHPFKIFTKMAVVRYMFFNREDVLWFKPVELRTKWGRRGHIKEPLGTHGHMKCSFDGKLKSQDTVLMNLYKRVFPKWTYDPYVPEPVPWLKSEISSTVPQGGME
Sequence of UniProt P62993 (P62993 whole entry, looked up): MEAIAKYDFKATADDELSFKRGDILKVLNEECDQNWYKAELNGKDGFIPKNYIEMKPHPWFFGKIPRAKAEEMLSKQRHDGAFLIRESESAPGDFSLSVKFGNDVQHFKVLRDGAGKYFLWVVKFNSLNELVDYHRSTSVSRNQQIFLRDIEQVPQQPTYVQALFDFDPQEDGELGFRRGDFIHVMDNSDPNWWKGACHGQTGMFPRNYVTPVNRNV
Sequence of UniProt Q15005 (Q15005 whole entry, looked up): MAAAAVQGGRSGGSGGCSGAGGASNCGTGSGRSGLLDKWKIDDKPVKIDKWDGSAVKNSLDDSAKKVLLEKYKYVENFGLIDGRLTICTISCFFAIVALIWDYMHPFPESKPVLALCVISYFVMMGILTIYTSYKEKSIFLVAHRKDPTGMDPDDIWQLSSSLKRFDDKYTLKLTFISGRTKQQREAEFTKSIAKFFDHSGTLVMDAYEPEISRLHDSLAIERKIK
Sequence of UniProt Q13404 (Q13404 whole entry): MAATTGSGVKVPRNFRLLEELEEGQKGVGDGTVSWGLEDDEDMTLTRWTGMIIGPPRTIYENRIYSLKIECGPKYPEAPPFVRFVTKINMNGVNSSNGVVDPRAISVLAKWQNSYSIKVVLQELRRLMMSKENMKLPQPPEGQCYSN

Target	log2 ratio of iodoacetamide-alkyne labeling
TTLL12 C126 (UniProt Q14166)	-0.117
NUBP1 C22 (UniProt P53384)	2.24 (active)
NUP107 C78 (UniProt P57740)	0.705
DDX39B C198 (UniProt Q13838)	-0.129
MDC1 C1742 (UniProt Q14676)	0.0644
PPP5C C11 (UniProt P53041)	0.16
RRP1B C583 (UniProt Q14684)	0.481
LGALS3BP C489 (UniProt Q08380)	1.72 (active)
BLM C704 (UniProt P54132)	0.6
UniProt P62306_C66	0.0671
UniProt Q00341_C948	0.167
SPCS2 C26 (UniProt Q15005)	1.62 (active)
GTF2I C80 (UniProt P78347)	0.0358
TARBP1 C483 (UniProt Q13395)	1.21 (active)
ACTR3 C12 (UniProt P61158)	0.212
DOCK11 C409 (UniProt Q5JSL3)	-0.0544
UniProt P62854_C77	0.434
PRDX4 C51 (UniProt Q13162)	1.66 (active)

Target	log2 ratio of iodoacetamide-alkyne labeling
TSR1 C329 (UniProt Q2NL82)	0.425
NSUN2 C184 (UniProt Q08J23)	-0.0329
UniProt P62330_C155	0.452
FLYWCH1 C173 (UniProt Q4VC44)	-0.0462
LMNB2 C212 (UniProt Q03252)	0.214
UniProt Q13247_C61	-0.0753
MIA3 C1513 (UniProt Q5JRA6)	0.31
SMC1A C987 (UniProt Q14683)	0.473
ATP2C1 C162 (UniProt P98194)	0.0772
UniProt P78527_C3281	0.287
GRB2 C32 (UniProt P62993)	0.167
UBE2V1 C144 (UniProt Q13404)	0.136
TTLL12 C612 (UniProt Q14166)	0.0779
REEP5 C18 (UniProt Q00765)	0.482
PPP5C C452 (UniProt P53041)	0.0827
PPP5C C77 (UniProt P53041)	0.135
SF3A1 C244 (UniProt Q15459)	0.0803
